The source of these data is PubChem BioAssay (Tox21).

Results filed as inconclusive are left out. Active and inactive are the calls of the source. Unless noted, calls follow the shape of the dose curve; as a rule, active = well fitted curve in the direction sought with a large enough effect in the repeat runs; inconclusive = weak or mixed curves; inactive = no such curve, though single readings can be large; an effect the other way counts as inactive or inconclusive.

Experiment [1] in a line: qHTS assay to test for compound auto fluorescence at 535 nm (green) in HEK293 cells (AID 720680). The settings on record: green autofluorescence 485/535 nm; series mostly up to 46 µM. Background: In qHTS, concentration-response curves come from the screen itself.
The nature of experiment [2]: qHTS assay to test for compound auto fluorescence at 460 nm (blue) in HEK293 cell free culture (AID 720681). Also: potency is read from the fitted curve at half-maximal effect. Particulars: cell-free medium, autofluorescence 405/460 nm (blue); series mostly up to 46 µM. In outline:
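Test compounds were pinned into cell-free culture medium (DMEM with 10% FBS) and fluorescence was read directly at Ex/Em 405/460 nm. Signals were expressed as fluorescence equivalents of triamterene, with DMSO vehicle as control.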

Experiment [3] in a line: qHTS assay to test for compound auto fluorescence at 535 nm (green) in HEK293 cell free culture (AID 720682). Particulars: cell-free medium, green autofluorescence 485/535 nm, hits give high values; series mostly up to 46 µM. The procedure, abridged: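 Each library compound, or DMSO control, is added by pintool to medium alone, comprising DMEM and 10% FBS. Emission at 535 nm following 485 nm excitation is quantified against fluorescein.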

A short description of experiment [4]: qHTS assay to test for compound auto fluorescence at 590 nm (red) in HEK293 cell free culture (AID 720683). Particulars: cell-free medium autofluorescence, Ex540/Em590 red; series mostly up to 46 µM. In outline:
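Tox21 10K library compounds were pinned into cell-free DMEM with 10% FBS and fluorescence was read at excitation 540 nm. Activity is expressed as Rose Bengal sodium equivalency.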

The nature of experiment [5]: qHTS assay to test for compound auto fluorescence at 590 nm (red) in HepG2 cell free culture (AID 720684). The settings on record: cell-free medium autofluorescence, red 540/590 nm; series mostly up to 46 µM. The procedure, abridged:
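Readout: intrinsic compound fluorescence at 590 nm emission after 540 nm excitation, scaled to Rose Bengal sodium. Matrix was cell-free MEM with 10% FBS; DMSO vehicle wells served as control.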

Experiment [6] is described as follows: qHTS assay to test for compound auto fluorescence at 460 nm (blue) in HepG2 cell free culture (AID 720685). Also: potency is read from the fitted curve at half-maximal effect. Particulars: Cell-free culture medium, blue autofluorescence 405/460 nm; series mostly up to 46 µM. In outline: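 Cell-free plates of MEM plus 10% FBS received 23 nL compound or DMSO vehicle; blue-channel (405/460 nm) intensity scored against triamterene as reference fluorophore.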

The nature of experiment [7]: qHTS assay to test for compound auto fluorescence at 535 nm (green) in HepG2 cell free culture (AID 720686). The settings on record: Cell-free medium, green autofluorescence 485/535 nm; series mostly up to 46 µM.
The nature of experiment [8]: qHTS assay to test for compound auto fluorescence at 460 nm (blue) in HepG2 cells (AID 720687). Also: potency is read from the fitted curve at half-maximal effect. Particulars: autofluorescence 405/460 nm, 1 h; series mostly up to 46 µM. In outline:
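Cells (2,000/well in MEM with 10% FBS) attached overnight at 37 C, then were exposed to compound or DMSO for 1 hr at 37 C, 5% CO2. Fluorescence read at Ex/Em 405/460 nm, expressed as triamterene-equivalent signal.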

In experiment [9] the target is Glucocorticoid receptor (Homo sapiens) (UniProt P04150). Kind of experiment: qHTS assay to identify small molecule agonists of the glucocorticoid receptor (GR) signaling pathway (AID 720691; active = well fitted activation curve with a large enough effect in the signal ratio in the repeat runs, not every such curve was filed as active; the % refers to the signal ratio). The settings on record: GR-bla HeLa, beta-lactamase reporter ratio, 18 h; activation: at 62.4 µM (top of the series). The procedure, abridged: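 Compounds in DMSO, alongside positive controls, were added to GR-bla HeLa reporter cells and incubated 18 h at 37 C; GRE-driven beta-lactamase was detected by fluorescence after 2 h with FRET substrate at room temperature.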
Glucocorticoid receptor (Homo sapiens), sequence (P04150 whole entry, looked up): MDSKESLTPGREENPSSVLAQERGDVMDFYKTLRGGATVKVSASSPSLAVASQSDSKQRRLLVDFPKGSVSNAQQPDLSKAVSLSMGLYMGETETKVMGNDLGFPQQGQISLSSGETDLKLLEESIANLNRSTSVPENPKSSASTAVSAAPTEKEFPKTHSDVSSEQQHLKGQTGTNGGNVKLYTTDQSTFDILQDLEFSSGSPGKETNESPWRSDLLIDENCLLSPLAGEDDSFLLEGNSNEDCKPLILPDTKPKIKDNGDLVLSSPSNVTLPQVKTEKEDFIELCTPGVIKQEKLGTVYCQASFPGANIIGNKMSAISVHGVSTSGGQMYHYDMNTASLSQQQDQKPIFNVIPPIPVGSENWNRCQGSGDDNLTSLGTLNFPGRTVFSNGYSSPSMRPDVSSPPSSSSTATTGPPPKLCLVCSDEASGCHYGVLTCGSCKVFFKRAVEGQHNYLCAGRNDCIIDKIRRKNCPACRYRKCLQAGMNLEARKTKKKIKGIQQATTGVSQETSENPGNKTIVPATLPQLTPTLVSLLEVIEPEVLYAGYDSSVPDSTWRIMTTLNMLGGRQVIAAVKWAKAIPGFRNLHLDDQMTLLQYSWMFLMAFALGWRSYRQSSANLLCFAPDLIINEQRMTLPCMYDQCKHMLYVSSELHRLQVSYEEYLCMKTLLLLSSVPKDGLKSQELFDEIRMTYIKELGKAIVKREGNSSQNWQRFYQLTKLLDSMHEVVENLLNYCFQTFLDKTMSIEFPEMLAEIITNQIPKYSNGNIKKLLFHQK

For experiment [10] the target is unchanged. Kind of experiment: qHTS assay to identify small molecule antagonists of the glucocorticoid receptor (GR) signaling pathway (AID 720692; active = well fitted inhibition curve with a large enough effect in the signal ratio in the repeat runs, not every such curve was filed as active; the % refers to the signal ratio; also: potency is read from the fitted curve at half-maximal effect). Particulars: GR-bla HeLa, beta-lactamase FRET ratio, dexamethasone-stimulated, 18 h; series mostly up to 58.5 µM. In outline:
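In a 1536-well cell format, compounds were added 4 h after seeding GR-bla HeLa cells, together with dexamethasone at 5 nM final; reporter activity was measured by FRET-substrate fluorescence following 18 h at 37 C.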

Experiment [11] in a line: qHTS assay to identify small molecule antagonists of the glucocorticoid receptor (GR) signaling pathway - cell viability counter screen (AID 720693). Also: nearly all actives have a fitted effect of over 55% in size. Also: potency is read from the fitted curve at half-maximal effect. Particulars: GR-bla HeLa viability, CellTiter-Glo luminescence, 18 h, with 5 nM dexamethasone present; series mostly up to 58.5 µM.
The nature of experiment [12]: qHTS assay for identifying genotoxic compounds that show differential cytotoxicity against isogenic chicken DT40 cell lines with known DNA damage response pathways - Rev3 mutant cell line (AID 743014). Also: nearly all actives have a fitted effect of over 55% in size. Also: potency is read from the fitted curve at half-maximal effect. The settings on record: chicken DT40 Rev3-/- viability, CellTiter-Glo, 40 h; series mostly up to 68.4 µM.
A short description of experiment [13]: qHTS assay for identifying genotoxic compounds that show differential cytotoxicity against isogenic chicken DT40 cell lines with known DNA damage response pathways - Rad54/Ku70 mutant cell line (AID 743015). Also: nearly all actives have a fitted effect of over 60% in size. Also: potency is read from the fitted curve at half-maximal effect. The settings on record: DT40 Rad54/Ku70 mutant viability, CellTiter-Glo, 40 h; series mostly up to 66.8 µM.
Experiment [14] is described as follows: qHTS assay to identify small molecule antagonists of the androgen receptor (AR) signaling pathway - cell viability counter screen (AID 743033; also: nearly all actives have a fitted effect of over 45% in size; also: potency is read from the fitted curve at half-maximal effect). Particulars: AR-bla HEK293 viability, CellTiter-Glo luminescence, 16 h; series mostly up to 58.5 µM.
A short description of experiment [15]: qHTS assay to identify small molecule antagonists of the androgen receptor (AR) signaling pathway using the MDA cell line - cell viability counter screen (AID 743041; also: nearly all actives have a fitted effect of over 45% in size; also: potency is read from the fitted curve at half-maximal effect). The settings on record: MDA-kb2 viability, CellTiter-Fluor, 16 h, cells co-treated with R1881 androgen agonist; series mostly up to 70.3 µM. The procedure, abridged: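 qHTS viability read-out; MDA-kb2 AR-luc; R1881-stimulated; 16 h exposure at 37C, 0% CO2; CellTiter-Fluor, 30 min; fluorescence intensity.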

A short description of experiment [16]: qHTS assay for identifying genotoxic compounds that show differential cytotoxicity against isogenic chicken DT40 cell lines with known DNA damage response pathways - wild type cell line (AID 743012). Also: nearly all actives have a fitted effect of over 60% in size. Also: potency is read from the fitted curve at half-maximal effect. Particulars: DT40 wild type chicken cells viability, CellTiter-Glo, 40 h; series mostly up to 68.4 µM. The procedure, abridged:
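Viability of DNA repair-proficient chicken DT40 cells was assessed by CellTiter-Glo luminescence following 40 h compound exposure at 37 C/5% CO2.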

Experiment [17] addresses Androgen receptor (Homo sapiens) (UniProt P10275). Kind of experiment: qHTS assay to identify small molecule antagonists of the androgen receptor (AR) signaling pathway (AID 743035; active = well fitted inhibition curve with a large enough effect in the signal ratio in the repeat runs, not every such curve was filed as active; the % refers to the signal ratio). The settings on record: HEK293 AR-UAS-bla, R1881-stimulated, beta-lactamase FRET, 16 h; series mostly up to 58.5 µM. In outline:
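Reporter HEK293 cells were exposed to compounds and R1881 overnight (16 h, 37C); beta-lactamase activity was then quantified by FRET fluorescence.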

The target is the same in experiment [18]. Kind of experiment: qHTS assay to identify small molecule agonists of the androgen receptor (AR) signaling pathway (AID 743036; active = well fitted activation curve with a large enough effect in the signal ratio in the repeat runs, with a control signal flat, not every such curve was filed as active; the % refers to the signal ratio). The settings on record: HEK293 AR-UAS-bla GripTite, beta-lactamase FRET ratio, 16 h; series mostly up to 62.4 µM. In outline:
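Following a 4 h settling period, AR-UAS-bla HEK293 cells were dosed with compounds for 16 h at 37C. A 2 h room-temperature incubation with LiveBLAzer B/G FRET substrate preceded the fluorescence measurement.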

The target is the same in experiment [19]. Nature of the experiment: qHTS assay to identify small molecule agonists of the androgen receptor (AR) signaling pathway using the MDA cell line (AID 743040; also: nearly all actives have a fitted effect of over 20% in size). The settings on record: MDA-kb2 AR-luc cells, MMTV luciferase, 16 h; series mostly up to 70.3 µM. The procedure, abridged:
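Agonist activity is measured as luciferase luminescence in human MDA-kb2 cells whose MMTV reporter responds to both AR and GR. Compounds in DMSO incubate 16 h at 37C, 0% CO2, and ONE-Glo is read after 30 min.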

Experiment [20] has the same target. Nature of the experiment: qHTS assay to identify small molecule antagonists of the androgen receptor (AR) signaling pathway using the MDA cell line (AID 743042; also: nearly all actives have a fitted effect of over 55% in size; also: potency is read from the fitted curve at half-maximal effect). Particulars: MDA-kb2 AR-luc, MMTV luciferase, R1881 antagonist, 16 h; series mostly up to 70.3 µM. In outline: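 MDA-kb2 cells (human breast carcinoma, stably carrying an MMTV-luciferase reporter responsive to AR and GR) were plated at 3,000 cells/well and preincubated 5 hr at 37C, then given compound plus R1881 agonist for 16 h. ONE-Glo luminescence was read.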
Tags tell the direction and shape of the fitted curve or compound fluorescence and quenching.

Androgen receptor (Homo sapiens), sequence (P10275 whole entry, looked up): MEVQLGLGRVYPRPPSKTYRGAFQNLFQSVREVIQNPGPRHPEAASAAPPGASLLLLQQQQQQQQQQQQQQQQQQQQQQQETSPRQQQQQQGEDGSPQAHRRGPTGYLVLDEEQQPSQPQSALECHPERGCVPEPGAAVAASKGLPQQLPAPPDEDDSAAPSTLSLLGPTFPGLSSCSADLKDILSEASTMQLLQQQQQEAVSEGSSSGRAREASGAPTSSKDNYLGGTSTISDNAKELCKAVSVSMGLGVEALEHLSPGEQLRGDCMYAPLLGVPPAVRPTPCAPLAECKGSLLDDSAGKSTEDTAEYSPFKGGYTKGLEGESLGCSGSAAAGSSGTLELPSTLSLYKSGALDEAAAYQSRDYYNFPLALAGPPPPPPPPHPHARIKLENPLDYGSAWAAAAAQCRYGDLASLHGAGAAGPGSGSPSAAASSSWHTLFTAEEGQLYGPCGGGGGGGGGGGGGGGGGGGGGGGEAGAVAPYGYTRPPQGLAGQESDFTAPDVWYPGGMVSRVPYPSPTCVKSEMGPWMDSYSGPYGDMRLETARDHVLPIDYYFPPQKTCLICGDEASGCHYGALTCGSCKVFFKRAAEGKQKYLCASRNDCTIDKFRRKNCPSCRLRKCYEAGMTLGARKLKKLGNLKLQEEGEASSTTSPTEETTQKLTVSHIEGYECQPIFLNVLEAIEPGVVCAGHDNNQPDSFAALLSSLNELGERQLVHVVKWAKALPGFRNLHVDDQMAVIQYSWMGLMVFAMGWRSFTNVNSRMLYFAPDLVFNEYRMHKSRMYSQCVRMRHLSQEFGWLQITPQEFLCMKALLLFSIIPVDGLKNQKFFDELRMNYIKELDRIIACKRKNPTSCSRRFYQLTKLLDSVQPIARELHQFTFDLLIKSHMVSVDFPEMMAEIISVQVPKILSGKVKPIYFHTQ

As to `CC(C)COC(=O)OCN1C(=O)CN(CCN2CC(=O)N(COC(=O)OCC(C)C)C(=O)C2)CC1=O`, the molecule was called inactive in [1], in experiment [3], in experiment [4] and in [5]. Moreover, the Potency entry in [2], in experiment [6], in experiment [7], in [8], in experiment [9] and in [10] was “inactive” in each case. The Potency result in [11], in [12], in experiment [14] and in [15] was “inactive” throughout. Besides, the Potency in [13] is 0.188 µM (active).

For the molecule `Cc1cc(Br)ccc1NC(=O)CCl`, the molecule was classed as inactive in experiment [1], in [3], in experiment [4] and in experiment [5]. For the same molecule, the Potency result in experiment [2], in [6], in [7], in [8] and in [9] was “inactive” in each case. Further, the Potency in experiment [11] is 43.6 µM (active); in [12], 5.45 µM (active); in experiment [14], 24.5 µM (active); in experiment [15] it was 48.6 µM (active).

As to `CC1(C)C[C@@H]1C(=O)N/C(=C\CCCCSC[C@H](N)C(=O)O)C(=O)O`, the molecule was classed as inactive in experiment [1], in [3], in experiment [4] and in experiment [5]. The Potency entry in experiment [2], in experiment [6], in [7], in experiment [8], in experiment [11] and in [16] was “inactive” throughout. For the same molecule, the Potency result in experiment [12], in [13], in experiment [14], in experiment [17], in [18] and in experiment [19] was “inactive” in each case. Also, the Potency result in experiment [15] and in experiment [20] was “inactive” each time.

For the molecule `CC(C)(O/N=C(\C(=O)N[C@@H]1C(=O)N2C(C(=O)[O-])=C(C[n+]3ccccc3)CS[C@H]12)c1csc(N)n1)C(=O)O`, the molecule was classed as inactive in experiment [1], in experiment [3], in [4] and in [5]. The Potency entry in [2], in [6], in experiment [7], in [8], in experiment [9] and in [16] was “inactive” each time. For the same molecule, the Potency result in experiment [12], in experiment [13], in experiment [14] and in experiment [15] was “inactive” each time.

For `CCCC(=O)c1cc(O)c(O)cc1O`, the result in experiment [1], in [3], in [4] and in experiment [5] was inactive. Further, the Potency entry in [2], in experiment [6], in experiment [7], in experiment [8], in experiment [9] and in experiment [19] was “inactive” each time. Moreover, the Potency result in [20] was “inactive”. Moreover, the Potency is 24.3 µM (active) in experiment [16], 29.8 µM (active) in experiment [12] and 45 µM (active) in experiment [13].

With `N#Cc1nc(Cl)c(Cl)c(Cl)c1Cl`, the molecule was classed as inactive in [1], in experiment [3], in experiment [4] and in experiment [5]. In addition, the Potency result in experiment [2], in [6], in [7], in experiment [8] and in experiment [19] was “inactive” throughout. In addition, the Potency in experiment [10] was 1.23 µM (active); in [11] it was 19.5 µM (active); in experiment [16] it was 1.54 µM (active); in experiment [12], 1.72 µM (active); in experiment [14], 9.77 µM (active); in experiment [15], 30.6 µM (active). Further, in experiment [20], the Potency was 6.86 µM (active).

Turning to `CN(C)CCC(O)(c1ccccc1)c1ccccc1Cl` (stereo not drawn), the call in [1], in [3], in [4] and in experiment [5] was inactive. In addition, the Potency entry in [2], in experiment [6], in experiment [7], in experiment [8], in experiment [9] and in experiment [10] was “inactive” throughout. Besides, the Potency result in experiment [11], in [14] and in experiment [15] was “inactive” each time.

Regarding `O=C1c2ccccc2-c2n[nH]c3cccc1c23`, the molecule was classed as inactive in [1], in experiment [3], in experiment [4] and in [5]. Besides, the Potency in experiment [2] is 14.1 µM (active); in experiment [6] it was 12.6 µM [fluorescent] (active); in experiment [8], 14.1 µM [fluorescent] (active); in experiment [16], 9.44 µM (active); in experiment [12], 11.9 µM (active); in [13] it was 9.44 µM (active). Besides, the Potency result in [7], in experiment [11], in [14], in experiment [19] and in [20] was “inactive” each time.
